High-throughput results (PubChem BioAssay)
Rows were chosen to be rich in hits. Some 3.8% of all compounds tested hit in one or more screens of this group.
CBFb RUNX1 block = qHTS Assay for Compounds Blocking the Interaction Between CBF-beta and RUNX1 for the Treatment of Acute Myeloid Leukemia | 230,000 tested, under 10 active | AlphaScreen CBFb-His/RUNX1-biotin binding, biochemical | Potency, µM (titrated, usually from 59.8 µM), actives largely listed as inhibitors | Runt-related transcription factor 1 (Homo sapiens) + Core-binding factor subunit beta … | AID 1477, 2009
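Inhibition was taken as any reduction in AlphaScreen signal from the CBF-beta–RUNX1 pair (His and biotin tags, 30 nM each), measured after compound (15 min) and bead (90 min) incubations at room temperature.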
KCNH2 3.1 block = qHTS for Inhibitors of KCHN2 3.1: Mutant qHTS; 0.95% of 340,000 active; U2OS KCNH2 3.1, thallium flux FluxOr; hits give low values; activity change, % (tested at about 1.8 µM); Potassium voltage-gated channel subfamily H member 2, brain isoform KCNH2 3.1 (human); AID 720553, 2013;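 active means maximum activity change below -70%; inconclusive means maximum activity change from -70% to -50%; inactive means maximum activity change above -50%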;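 further: thallium influx rate constant from kinetic fluorescence after stimulation buffer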
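Measured as rate of thallium-driven FluxOr signal in transduced U2OS cells carrying the 3.1 channel, read kinetically for 2 min upon stimulation; values are rate constants scaled to DMSO control wells.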
PLK1 PBD inh = qHTS for Inhibitors of PLK1-PDB (polo-like kinase 1 - polo-box domain): Primary Screen; Plk1 PBD binding of FITC phosphopeptide, fluorescence polarization; Potency, µM, usual class: inhibitors; 2.8% of 360,000 active; AID 720504, 2013; further: series mostly up to about 57 µM; nearly all actives have a fitted effect of over 65% in size
Target sequence (P53350 whole entry, looked up, the tested form may be a part): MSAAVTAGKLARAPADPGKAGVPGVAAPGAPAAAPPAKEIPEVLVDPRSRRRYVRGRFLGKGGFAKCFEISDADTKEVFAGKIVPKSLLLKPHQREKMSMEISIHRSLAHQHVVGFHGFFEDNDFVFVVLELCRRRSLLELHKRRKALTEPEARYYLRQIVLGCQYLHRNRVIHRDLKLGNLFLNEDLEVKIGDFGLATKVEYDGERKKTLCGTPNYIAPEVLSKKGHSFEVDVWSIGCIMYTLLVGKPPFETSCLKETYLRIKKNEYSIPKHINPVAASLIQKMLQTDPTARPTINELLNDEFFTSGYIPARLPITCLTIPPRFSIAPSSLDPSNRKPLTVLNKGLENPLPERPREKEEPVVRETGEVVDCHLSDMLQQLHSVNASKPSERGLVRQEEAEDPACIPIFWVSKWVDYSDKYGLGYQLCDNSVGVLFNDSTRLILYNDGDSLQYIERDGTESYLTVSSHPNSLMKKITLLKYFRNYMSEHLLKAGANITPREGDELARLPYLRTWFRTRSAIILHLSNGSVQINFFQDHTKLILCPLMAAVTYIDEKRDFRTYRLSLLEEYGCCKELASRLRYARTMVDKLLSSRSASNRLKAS
VDR inh = Inhibitors of the vitamin D receptor (VDR): qHTS | AID 504847, 2011 | Vitamin D3 receptor (Homo sapiens), P11473 | Potency, µM, hits mostly inhibitors | VDR-SRC2-3 peptide fluorescence polarization, 2 h | 0.93% of 400,000 active
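Compounds are added to VDR with labelled SRC2-3 coactivator peptide and held 2 h at room temperature. Inhibition of the VDR–peptide interaction is then read as a change in fluorescence polarization.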
hERG WT inh = qHTS for Inhibitors of KCHN2 3.1: Wildtype qHTS; 0.37% of 340,000 active; U2OS, BacMam KCNH2, thallium flux FluxOr; hits give low values; Voltage-gated inwardly rectifying potassium channel KCNH2 (Homo sapiens), Q12809; AID 720551, 2013; activity change, % at 1.84 µM;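 active means maximum activity change below -70%; inconclusive means maximum activity change between -70% and -50%; inactive means maximum activity change above -50%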
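U2OS cells transduced with wild-type KCNH2 virus are loaded with FluxOr dye for 45 min, and thallium flux is measured in kinetic reads before and after stimulation buffer. Rate constants are normalized to DMSO controls.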
MBNL1 CUG block = qHTS Assay for Inhibitors of MBNL1-poly(CUG) RNA binding; 0.036% of 280,000 active; Muscleblind-like protein 1 (Homo sapiens), Q9NR56; Potency, µM (top dose mostly 57.5 µM), usual class: inhibitors; AID 2675, 2010; TR-FRET MBNL1-His/biotin-(CUG)12 binding, 665/545 ratio; active means well fitted inhibition curve with a large enough effect in the signal ratio, with a control signal flat, not every such curve was filed as active; inconclusive means small, poorly fitted or top-dose-only effect, or effect the other way, or a change in a side signal; inactive means no such curve, though single readings can be large or run the other way; the % refers to the signal ratio
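TR-FRET readout: Ex 340 nm, 665/545 nm emission ratio, normalized to buffer-only (basal) and MBNL1-(CUG)12 controls. Complex of MBNL1-His with Biotin-(CUG)12, compounds 92 nM–58 uM, incubated 60 min at room temperature.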
Large screens that a line does not name were inactive. Unless noted, the call rests on the fitted dose curve; in most records, active means well fitted curve in the direction sought with a large enough effect; inconclusive means small, poorly fitted or top-dose-only effect, or another doubt; inactive means no such curve, though single readings can be large; an effect the other way counts as inactive or inconclusive.

Cc1cc(OC(C)C(=O)NCc2ccccn2)c2c(C)cc(=O)oc2c1 (centres undefined)	PLK1 PBD inh 27µM (no result: CBFb RUNX1 block)
CCCC(=O)Nc1c(C)n[nH]c1C	PLK1 PBD inh 26.7µM
CCN1c2ccccc2N(C)C1(C)c1ccccc1 (centres undefined)	PLK1 PBD inh 1.68µM, VDR inh inconclusive, MBNL1 CUG block inconclusive
CC1CCc2c(sc(NC(=O)c3ccco3)c2C(=O)O)C1 (centres undefined)	none (no result: CBFb RUNX1 block)
COc1ccccc1N=Cc1c(C)[nH]n(-c2ccc(C)cc2C)c1=O	none
N#C/C(=C(/O)CCl)c1nc2c(s1)CCc1ccccc1-2	PLK1 PBD inh 7.52µM, VDR inh inconclusive (no result: CBFb RUNX1 block)
O=C(Cc1cccc2ccccc12)NC(NC(=S)Nc1ccccc1Cl)C(Cl)(Cl)Cl (centres undefined)	CBFb RUNX1 block inconclusive, PLK1 PBD inh 24µM, VDR inh inconclusive
CCCCCCCCCCCCCC(=O)N[C@H](C)[C@@H](O)c1ccccc1	none (no result: KCNH2 3.1 block, PLK1 PBD inh, hERG WT inh, MBNL1 CUG block)
COc1cccc(CNC(=O)c2nn(-c3ccc(C)cc3)c(=O)c3c2c2ccccc2n3C)c1	none (no result: CBFb RUNX1 block, KCNH2 3.1 block, PLK1 PBD inh, hERG WT inh, MBNL1 CUG block)
COc1ccc(-n2c(Cc3cccn3C)nnc2SCC(=O)Nc2ccc(C)cc2C)cc1	PLK1 PBD inh 27µM, VDR inh inconclusive
CC(C)S(=O)(=O)c1csc(C(=O)NN)c1-n1cccc1	none (no result: MBNL1 CUG block)
COc1ccc(C(=O)NCC(=O)OCc2cc(=O)n3nc(C4CCCCC4)sc3n2)cc1	none (no result: CBFb RUNX1 block, KCNH2 3.1 block, PLK1 PBD inh, hERG WT inh, MBNL1 CUG block)
NC(=O)CC(NC(=O)c1ccc(Br)cc1)c1ccc(N2CCN(c3ccccc3)CC2)c([N+](=O)[O-])c1 (centres undefined)	none (no result: CBFb RUNX1 block)
CCNC(=O)c1sc(=S)n(-c2ccc(C)cc2)c1N	PLK1 PBD inh inconclusive, MBNL1 CUG block inconclusive
O=C(NC(Nc1nc2ccccc2s1)(C(F)(F)F)C(F)(F)F)c1ccccc1	none
O=C1C=C(c2c(O)ccc3ccccc23)c2ccccc2C1=O	PLK1 PBD inh 7.5µM, VDR inh inconclusive (no result: CBFb RUNX1 block, MBNL1 CUG block)
Cc1cccc(OCC(=O)NCCCNC(=O)c2cccnc2)c1	none (no result: CBFb RUNX1 block)
Cc1cc(C)c2nc(N3CCCN(C(=O)c4ccco4)CC3)c(C#N)cc2c1	CBFb RUNX1 block inconclusive, PLK1 PBD inh inconclusive, VDR inh 79µM, MBNL1 CUG block inconclusive (no result: KCNH2 3.1 block)
COc1cc([N+](=O)[O-])cc(/C=C2/SC(=S)N(Cc3ccccc3)C2=O)c1O	PLK1 PBD inh 30µM, VDR inh inconclusive (no result: CBFb RUNX1 block)
CCN(CC)S(=O)(=O)c1ccc(N2CCOCC2)c(NS(=O)(=O)c2ccc(C(C)C)cc2)c1	PLK1 PBD inh inconclusive, VDR inh 35µM
COCCCNC1=C(C#N)C(=O)NC(c2cccc([N+](=O)[O-])c2)S1 (centres undefined)	PLK1 PBD inh 19µM (no result: CBFb RUNX1 block, VDR inh, MBNL1 CUG block)
Cc1ccc(NS(=O)(=O)c2c(C(=O)N3CCCCCC3)c(C)n(C)c2C)cc1C	PLK1 PBD inh 21.2µM (no result: CBFb RUNX1 block)
COc1cc(C2NC(=O)NC3=C2C(=O)OC3)cc(OC)c1OC (centres undefined)	PLK1 PBD inh 30µM
COc1cc(C(=O)Nc2nnc(CC(C)(C)C)s2)cc(OC)c1OC	none (no result: CBFb RUNX1 block, KCNH2 3.1 block, PLK1 PBD inh, hERG WT inh, MBNL1 CUG block)
CCCc1cc(=O)[nH]c(SCC(=O)c2c[nH]c3ccccc23)n1	PLK1 PBD inh 19µM, VDR inh inconclusive
CCN(CC)C(=O)CSc1nc2c(sc(=S)n2CC)c(=O)n1-c1ccccc1	none
CCN1CCN(c2cc(C)c3cc(NC(=S)N(C)Cc4ccccc4)ccc3n2)CC1	KCNH2 3.1 block -70 (no result: CBFb RUNX1 block)
Cc1ccccc1C(=O)NC(=S)Nc1ccc(S(=O)(=O)N(C)c2ccccc2)cc1	PLK1 PBD inh 27µM
COc1ccc2c(c1)c1c(c(=O)n(-c3cccc(Cl)c3)c(=O)n1CC(=O)N1CCCC1)n2C	none (no result: CBFb RUNX1 block, KCNH2 3.1 block, PLK1 PBD inh, hERG WT inh, MBNL1 CUG block)
Cc1cc(C)cc(NC(=O)C2CCN(S(=O)(=O)c3c(C)noc3/C=C/c3ccco3)CC2)c1	none (no result: CBFb RUNX1 block, KCNH2 3.1 block, PLK1 PBD inh, hERG WT inh, MBNL1 CUG block)
COc1ccc(N(CC(=O)NCc2ccco2)S(=O)(=O)c2ccc(C)cc2)cc1OC	none (no result: CBFb RUNX1 block)
Cc1ccc(N(Cc2ccccc2)C(=O)c2ccc(F)c(S(=O)(=O)N3CCOCC3)c2)cc1	KCNH2 3.1 block -93 (no result: CBFb RUNX1 block, MBNL1 CUG block)
Cn1cc(S(=O)(=O)N2CCc3ccccc32)cc1C(=O)Nc1ccc(C(F)(F)F)cc1	none (no result: CBFb RUNX1 block, KCNH2 3.1 block, PLK1 PBD inh, hERG WT inh, MBNL1 CUG block)
Cc1cccc(N(Cc2ccccc2)C(=O)c2ccc(F)c(S(=O)(=O)N3CCOCC3)c2)c1	none (no result: CBFb RUNX1 block, MBNL1 CUG block)
COc1ccc(Cl)cc1NC(=O)c1nc(S(C)(=O)=O)ncc1N(Cc1ccc(C)cc1)Cc1ccco1	none (no result: CBFb RUNX1 block, KCNH2 3.1 block, PLK1 PBD inh, hERG WT inh, MBNL1 CUG block)
CCc1nc2ccccc2n1CCCCOc1ccc(Cl)cc1	none (no result: CBFb RUNX1 block, KCNH2 3.1 block, PLK1 PBD inh, hERG WT inh, MBNL1 CUG block)
CCC(C)Nc1nc(-c2ccc3c(c2)NC(=O)CO3)cs1 (centres undefined)	PLK1 PBD inh 30µM
